High-throughput results: PubChem, National Center for Advancing Translational Sciences (NCATS)
Shown are actives, neighbours in structure and some others; about 12% of the full set was active somewhere.
G9a inh – qHTS Assay for Inhibitors of Histone Lysine Methyltransferase G9a. 350,000 tested, 8.8% active. G9a H3K9 monomethylation, AlphaScreen, 2 h. Histone-lysine N-methyltransferase EHMT2 (Homo sapiens), Q96KQ7. Potency, µM (highest dose often 102 µM), for inactives: top-dose activity, negative = inhibition, usual class: inhibitors. AID 504332, 2011; note: potency is the fitted concentration of half-maximal effect; % is set by controls: 0 for no effect and ±100 for the full control effect; nearly all actives have a fitted effect of over 75% in size
Target sequence (Q96KQ7 913-1193 limits assumed): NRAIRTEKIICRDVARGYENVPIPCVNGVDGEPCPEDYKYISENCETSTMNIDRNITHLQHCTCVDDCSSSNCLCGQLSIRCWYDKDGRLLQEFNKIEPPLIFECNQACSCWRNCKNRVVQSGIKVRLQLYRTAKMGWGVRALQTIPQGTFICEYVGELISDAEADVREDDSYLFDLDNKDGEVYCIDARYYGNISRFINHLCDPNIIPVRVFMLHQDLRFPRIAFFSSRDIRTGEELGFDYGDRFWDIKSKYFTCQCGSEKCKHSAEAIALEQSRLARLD
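G9a (20 nM) preincubated 15 min RT with compounds, then 500 nM biotinylated H3K9 peptide and 20 uM SAM added; 2 h RT reaction. Monomethyl-H3K9 product detected by AlphaScreen with anti-H3K9me1 antibody, streptavidin donor and anti-rabbit IgG acceptor beads.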
PLK1 PBD block – qHTS for Inhibitors of PLK1-PDB (polo-like kinase 1 - polo-box domain): Primary Screen. Serine/threonine-protein kinase PLK1 (Homo sapiens), P53350. Plk1 PBD binding of FITC phosphopeptide, fluorescence polarization. Potency, µM, inactives show max response, negative = inhibition, usual class: inhibitors. 360,000 tested, 2.8% active. AID 720504, 2013; note: potency is the fitted concentration of half-maximal effect; series mostly up to about 57 µM; % is set by controls: 0 for no effect and ±100 for the full control effect; nearly all actives have a fitted effect of over 65% in size
JMJD2A Tudor – qHTS Assay for Inhibitors of JMJD2A-Tudor Domain; AID 504339, 2011; Potency, µM (titrated, usually from 114 µM), for the others: at the top dose activity change, negative = inhibition, hits mostly inhibitors; AlphaScreen JMJD2A-Tudor / H3K4me3 peptide binding; 390,000 tested, 4.4% active; Lysine-specific demethylase 4A (Homo sapiens), O75164; note: potency is the fitted concentration of half-maximal effect; % is set by controls: 0 for no effect and ±100 for the full control effect; nearly all actives have a fitted effect of over 50% in size
BAZ2B block – qHTS Assay for Inhibitors of BAZ2B; Bromodomain adjacent to zinc finger domain protein 2B (Homo sapiens), Q9UIF8; AlphaScreen BAZ2B-H3K14Ac peptide displacement; Potency, µM (series often up to 114 µM), inactives show at the top dose activity change, negative = inhibition, hits mostly inhibitors; 360,000 tested, 4.4% active; AID 504333, 2011; note: potency is the fitted concentration of half-maximal effect; % is set by controls: 0 for no effect and ±100 for the full control effect; nearly all actives have a fitted effect of over 60% in size
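AlphaScreen luminescence quantifies BAZ2B engagement of H3K14Ac peptide; the protein and biotinylated peptide are both at 50 nM final, buffer PBS pH 7.4 with 0.01% Tween-20, all steps at room temperature.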
HP1b binding inh – HTS for Inhibitors of HP1-beta Chromodomain Interactions with Methylated Histone Tails; Potency, µM (highest dose often 114 µM), without a hit: at the top dose activity change, negative = inhibition, usual class: inhibitors; AlphaScreen HP1-beta / biotin-H3K9me3 peptide binding; 390,000 tested, 0.56% active; Chromobox protein homolog 1 (Homo sapiens), P83916; note: potency is the fitted concentration of half-maximal effect; nearly all actives have a fitted effect of over 70% in size
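Compound inhibition of the preformed complex between 50 nM HP1-beta and 50 nM biotinylated H3K9me3 peptide was read by AlphaScreen. Buffer was PBS pH 7.4 with 0.01% Tween-20. Incubations ran 30 min at room temperature, with 10 ug/mL donor/acceptor beads.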
PI5P4K alpha inh – qHTS for Inhibitors of phosphatidylinositol 5-phosphate 4-kinase (PI5P4K) | max response, % | 330,000 tested, 1.2% active | PI5P4Kalpha enzyme, ADP-Glo luminescence, 60 min; hits give low values | AID 652105, 2013 | Phosphatidylinositol 5-phosphate 4-kinase type-2 alpha (Homo sapiens), P48426; active = max response of -50% or lower; inconclusive = between -30% and -50%; inactive = -30% or higher; note: value at the top dose of about 77 µM; % is set by controls: 0 for no effect and ±100 for the full control effect
Target sequence (P48426 whole entry, looked up): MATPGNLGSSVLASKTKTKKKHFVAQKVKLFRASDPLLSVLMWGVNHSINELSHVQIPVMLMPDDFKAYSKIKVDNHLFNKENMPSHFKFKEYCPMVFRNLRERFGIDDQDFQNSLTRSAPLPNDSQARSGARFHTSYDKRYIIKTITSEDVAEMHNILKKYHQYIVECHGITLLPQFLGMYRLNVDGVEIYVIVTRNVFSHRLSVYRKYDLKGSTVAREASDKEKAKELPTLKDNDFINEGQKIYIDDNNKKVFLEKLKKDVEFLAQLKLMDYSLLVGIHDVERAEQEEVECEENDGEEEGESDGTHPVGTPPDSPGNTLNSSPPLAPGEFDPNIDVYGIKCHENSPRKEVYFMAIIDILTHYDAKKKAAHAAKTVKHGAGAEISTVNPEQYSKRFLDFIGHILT
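Quantitative HTS of the MLSMR library against PI5P4Kalpha with substrate. ATP added last at 5 microM final; room temperature, 60 minutes. Remaining ATP depleted, ADP converted and read as luminescence.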
Active calls of the source: *; ? = inconclusive; nt = no result given; ! = a repeat was not active; [ ] = dose if it differs, or a comment. Unless noted, calls come from the whole dose curve; as a rule, active = well fitted curve in the direction sought with a large enough effect; inconclusive = small, poorly fitted or top-dose-only effect, or another doubt; inactive = no such curve, though single readings can be large; an effect the other way counts as inactive or inconclusive.

SMILES | G9a inh | PLK1 PBD block | JMJD2A Tudor | BAZ2B block | HP1b binding inh | PI5P4K alpha inh
COc1ccc(C(=O)NNC(=S)NC(=O)c2cccs2)cc1 | 40µM* | -19% | -21% | -12% | 28% | 1
O=C(c1ccc2nccnc2c1)N1CCCC(N2CCN(c3ccc(F)cc3)CC2)C1 (stereo not drawn) | 5% | -4% | -10% | -4%[57.1 µM] | 18% | 9
Cc1ccc(-c2nc(CN(C)C)cc(CN(C)C)c2O)cc1 | 50µM* | -12% | ? | ? | 27% | 2
COc1cc(NC(=O)CCn2c(=S)oc3ccccc32)cc(OC)c1OC | 15% | -4% | -6% | -10% | 21% | 0
CN(C)/N=C/c1ccc(P(c2ccc(/C=N/N(C)C)o2)c2ccc(/C=N/N(C)C)o2)o1 | 35µM* | -2% | 18µM* | 22µM* | ? | 41
CC(C)=NOCc1ccc(-c2cn([C@@H]3COC[C@H]3O)nn2)cc1 | 40µM* | nt | nt | -4% | nt | nt
CC(C)NC(=O)N1CCCC2(CCN(C(=O)c3cc(C(F)(F)F)cc(C(F)(F)F)c3)CC2)C1 | 5%[12.7 µM] | nt | nt | nt | nt | nt
CCCCCCn1c(SCC(=O)OC)nc2c1c(=O)[nH]c(=O)n2C | 1.6µM* | 5.3µM* | ? | -1% | ? | -27
CCN(CC)C(=O)CC(c1ccc(N(C)C)cc1)c1c(O)cc(OC)cc1OC (stereo not drawn) | ? | -2% | 50µM* | ? | -16% | 4
Cc1c(C(=O)NCc2ccc(F)cc2)sc(=O)n1Cc1ccccc1F | nt | 3% | nt | nt | nt | 0
O=C(CC1NCCC[C@H]1O)Cn1cnc2cc(Br)c(Cl)cc2c1=O (stereo partly drawn) | -50%[12.7 µM] | nt | nt | nt | nt | nt
Cc1cccc(CNC(=O)CN2C(=O)C3CCCCN3c3ccc(C(=O)N4CCCC4)cc32)c1 (stereo not drawn) | 6%[59 µM] | nt | -15% | -3% | 22%[57 µM] | nt
NC(=S)NNC(=S)Nc1ccccc1 | 10µM* | ? | -26% | -16% | ? | -70*
Cc1ccc(CCNS(=O)(=O)c2cc(-c3cc(C)no3)ccc2C)cc1 | 0%[59 µM] | nt | 10% | -3% | 74% | nt
COc1ccc(N2CCN(C(=O)COc3ccc(Cl)cc3Cl)CC2)cc1 | 6.3µM* | -7% | ? | ? | -16% | 18
Cc1ccc(OC(C)C(=O)Nc2ccc3c(c2)n(C)c(=O)n3C)c(C)c1 (stereo not drawn) | 8%[59 µM] | -11% | -21% | 56µM* | 10% | -7
CCC(=O)Nc1nc(C)c(-c2csc(Nc3ccccn3)n2)s1 | 40µM* | -7% | ? | 40µM* | -16% | 1
Cc1nn(-c2ccc(C(=O)O)cc2)c(C)c1Cl | -33% | -8% | -3% | -22% | 47% | 4
c1ccc(-c2csc(Nc3ccc4c(c3)OCCO4)n2)cc1 | 11µM* | 0% | 71µM* | 50µM* | -52% | 4
O=C1Nc2c(Cl)cccc2C1=O | nt | 2% | nt | nt | nt | -3
S=C(NCc1ccc2[nH]c3c(c2c1)CCCC3)Nc1ccccc1Cl | 40µM* | -1% | 50µM* | 35µM* | ? | 0
O=C(O)[C@H]1CCCC[C@H]1C(=O)Nc1ccc(Nc2ccccc2)cc1 | 8.9µM* | 0% | -11% | -35% | 13% | -8
COc1ccc(NC2CCCN(C(=O)c3cccnc3)C2)cc1 (stereo not drawn) | 5%[0.501 µM] | -13% | -16% | -7% | 7%[57 µM] | -3
CN(C)c1ccc2c(=O)c3ccccc3oc2n1 | nt | -1% | nt | nt | nt | 7
COC(=O)c1c(NC(=O)CN2CCC3(O)CCCCC3C2c2ccccc2OC)sc(C)c1C (stereo not drawn) | -41% | -9% | ? | -32% | 9% | -2
SMILES | G9a inh | PLK1 PBD block | JMJD2A Tudor | BAZ2B block | HP1b binding inh | PI5P4K alpha inh
Cc1cccc(OCC(=O)Nc2ccc(C(=O)Nc3ccccc3C(=O)O)cc2)c1 | nt | -9% | nt | nt | nt | -52*
CSc1nnc(C)c(/C=C/Nc2ccc(F)cc2F)n1 | ? | -6% | -35% | ? | 21% | -8
COc1cccc(CN2CCN(Cc3cccc(Oc4ccccc4)c3)CC2)c1OC | 4µM* | -10% | 7.1µM* | 18µM* | ? | 3
CC(=C\c1ccccc1)/C=C1/SC(=S)N(CCC(=O)Nc2ccccn2)C1=O | 40µM* | nt | nt | ? | nt | nt
C/C(=N\NS(=O)(=O)c1ccc(Br)cc1)c1ccc(-n2ccnc2)cc1 | ? | -3% | 7% | -11% | 45% | -4
Cn1cccc1-c1nc2ccc(NC(=O)c3ccco3)cc2[nH]1 | ? | 1% | ? | 50µM* | ? | -1
O=C(COC(=O)c1cc([N+](=O)[O-])ccc1N1CCOCC1)Nc1ccc(Cl)cc1 | ? | 0% | ? | -37% | -16% | 4
Cc1cc(NC(=O)c2ccc(NC(=O)CCS(=O)(=O)c3cccs3)cc2)ccc1Br | 6%[59 µM] | nt | -4% | 2% | 24% | nt
O=C(CBr)N1CCc2ccccc2C(c2ccccc2)C1 (stereo not drawn) | 32µM* | -7% | 6% | -30% | 32% | 0
COc1ccc(NC(=O)c2ccco2)cn1 | -13% | -20% | -3% | 4% | 27% | -12
Cc1ccc(CSCCC(=O)N2CCN(c3ccc(F)cc3)CC2)cc1 | ? | nt | ? | -32% | -18% | nt
COc1cc(/C=C2\SC(N)=NC2=O)ccc1OCC(=O)Nc1ccc(C)cc1 | -4%[59 µM] | 3% | -19% | -37% | 14% | -7
O=C(Cc1ccc2c(c1)OCCO2)N1CCN(c2ccccc2)CC1 | 50µM* | -25% | -27% | -15% | -8% | 1
CCOc1cc(N2CCOCC2)c(OCC)cc1NC(=O)CN1C(=O)NC(Cc2ccccc2)C1=O (stereo not drawn) | ? | -1% | 4% | 2% | 27% | 3
CC1Cn2c(nnc2-c2cc3ccccc3cc2O)S1 (stereo not drawn) | ? | 1% | -32% | -8% | 15% | nt
CN(C)S(=O)(=O)c1ccc(/C(O)=C2/C(=O)C(=O)N(Cc3cccnc3)C2c2cccs2)cc1 (stereo not drawn) | 40µM* | -12% | -17% | -13% | 36% | -11
O=C(/C=C/c1cccs1)N1CCCC1 | 6% | -2% | -16% | 4% | -7% | -1
